Screening results: PubChem BioAssay, National Center for Advancing Translational Sciences (NCATS)
Only some compounds are listed: those with a hit (about 8% of all), similar ones and a draw of the others.
Marburg entry = Marburg virus entry inhibition. Marburg virus pseudotype entry/binding inhibition, cell-based. Potency, µM (titrated, usually from 49.2 µM), most hits filed as inhibitors. 18,000 compounds, 6.5% hits
Lassa entry = blocks Lassa virus binding or cell entry | Potency, µM (doses to about 49.2 µM), usual class: inhibitors | 18,000 compounds, 4.1% hits | AID 720533 | Lassa virus pseudotyped entry inhibition, cell-based qHTS
Large screens that a line does not name were inactive; ! = repeats disagree. Calls follow the shape of the full dose curve; tested in HEK293 cells.

COC(=O)C1=C(C(=O)OC)[C@@H]2N(C)c3ccccc3[C@@]23C[C@@H](CO)N(C(=O)NC2CCCC2)C3=N1	Marburg entry inconclusive
COC(=O)C1=C(C)N(Cc2ccccc2)C(=NCc2ccc(OC)cc2)NC1c1ccccc1 (configuration not stated)	none
CCCCCC(=O)O[C@@]1(C(C)=O)CCC2C3CCC4=CC(=O)CC[C@@]4(C)C3CC[C@]21C (some centres not stated)	Marburg entry 10µM, Lassa entry 22.4µM
C=CCN1c2ccccc2[C@]23CCC(=O)N(CCCOC(C)C)C2=NC(C(=O)OC)=C(C(=O)OC)[C@H]13	none
C=C(Br)CO[C@@H]1C=C[C@@H](c2ccccc2)O[C@@H]1COC	none
COC(=O)C(C(=O)OC)[C@H]1c2ccccc2[C@@H]2C(=C[C@@H](C)[C@H]3C(=O)N(c4ccccc4)C(=O)[C@H]32)N1C(=O)OC	none
CCCCN(CCCC)Cc1cc(=O)oc2cc(C)cc(C)c12	none
CC1=C(C(=O)Nc2ccc3[nH]ncc3c2)C(c2ccc3ccccc3c2)CC(=O)N1 (configuration not stated)	none
O=c1oc2ccccc2c2c1[C@H]1O[C@](c3ccsc3)(Cc3ccccc31)O2	none
CCOC(=O)CN1C(=O)NC(CCc2ccccc2)C(C(=O)OC)=C1C (configuration not stated)	none (no result: Lassa entry)
O=S(=O)(NCCc1ccc(F)cc1)c1ccccc1Br	none
O=C(NCCCN1CCCCCC1)C(c1ccccc1)C1CCCCC1 (configuration not stated)	Marburg entry 10µM, Lassa entry inconclusive
CC1=C[C@@H](COc2ccccc2)O[C@@]2(C1)C(=O)N(Cc1ccccc1)c1ccccc12	Marburg entry inconclusive
COC(=O)[C@@]1(C=C[C@@H](C)[C@H](OC)c2ccccc2Br)[C@@H]2OCCC[C@@H]21	none
COC1C(O)CC(=O)OC(C)C/C=C/C=C/[C@@H](OC2CCC(N(C)C)C(C)O2)C(C)C[C@@H](CC=O)[C@@H]1O[C@H]1OC(C)[C@H](O[C@@H]2C[C@@](C)(O)C(O)C(C)O2)C(N(C)C)C1O (some centres not stated)	Marburg entry 6.31µM
O=S1(=O)C=CCN1Cc1ccc(F)cc1	none
CSC[C@H]1CN(CCc2ccccc2)C(=O)[C@H]1CC(=O)Nc1ccc(Br)cc1	none
COc1ccc([C@]23Cc4cc(OC)c(OC)cc4[C@H](O2)C2=C(CC4(CCCCC4)OC2=O)O3)cc1	none
CCOC(=O)C1=CN(CCCc2cn(Cc3ccccc3)nn2)C(=O)NC1c1ccccc1 (configuration not stated)	none
CCCCC/C=C\C/C=C\C/C=C\C/C=C\CCCC(=O)Nc1ccc(O)cc1C	Marburg entry inconclusive, Lassa entry 12.6µM
Fc1ccc(C(c2ccc(F)cc2)N2CCN(C/C=C\c3ccccc3)CC2)cc1	Marburg entry 14µM, Lassa entry inconclusive
COC(=O)[C@@H]1C[C@H](NC(=O)c2ccccn2)CN1Cc1cccc2ccccc12	none
c1ccc2c(c1)OCC(C1=NCCN1)O2 (configuration not stated)	Marburg entry 14.1µM, Lassa entry inconclusive
Cc1cc(O)cc(C)c1C=Cc1cncc(C(=O)OC(C)(C)C)c1	none (no result: Lassa entry)
CCCCCCCC[N+](C)(C)CCCCCCCC	Marburg entry 16µM, Lassa entry inconclusive
CN1CCC(=C2c3ccccc3C=Cc3ccccc32)CC1	Marburg entry 8.91µM, Lassa entry 28.2µM
C[C@@H](NS(=O)(=O)c1cccc(Cl)c1F)[C@H](O)c1ccccc1	none
OC(CCN1CCCC1)(c1ccccc1)C1CCCCC1 (configuration not stated)	Marburg entry 16µM
C[C@@H]1[C@@H]2Cc3ccc(O)cc3[C@@]1(C)CCN2CCc1ccccc1	Marburg entry 20µM, Lassa entry inconclusive
O=C(C1CCCCC1)N1C[C@H](O)[C@H](n2cc(C3CC3)nn2)C[C@@H]1c1ccc(Cl)cc1	none
CCCCCC(=O)N1C[C@@H](O)[C@H](n2cc(C3CC3)nn2)C[C@H]1c1ccccc1	none
Oc1ccc2c3c1O[C@H]1[C@@H](O)CC[C@]4(O)[C@H](C2)N(CC2CCC2)CC[C@@]314	none
CN1CCC(OC(=O)C(Oc2ccc(Cl)cc2)Oc2ccc(Cl)cc2)CC1	none
CN1CCC(=C2c3ccccc3CC(=O)c3sccc32)CC1	Marburg entry 7.1µM!, Lassa entry inconclusive
C[C@H]1CC[C@H]2C(=O)N(Cc3ccc(Cl)cc3)C[C@H](O)CN2[C@H]1c1ccc(Br)cc1	none
NS(=O)(=O)c1cccc(N=Cc2c(O)[nH]c3ccccc23)c1	Marburg entry inconclusive
CO[C@@H]1[C@@H](O[C@@H]2O[C@H](C)[C@@H](O[C@H]3C[C@@](C)(O)[C@@H](O)[C@H](C)O3)[C@H](N(C)C)[C@H]2O)[C@@H](CC=O)C[C@@H](C)[C@@H](O[C@@H]2CC[C@H](N(C)C)[C@@H](C)O2)/C=C/C=C/C[C@@H](C)OC(=O)C[C@H]1OC(C)=O	Marburg entry 3.16µM, Lassa entry inconclusive
CCOC(=O)CN1C(=O)C2(CC(C)=C[C@@H](C)O2)c2c(Br)cccc21 (some centres not stated)	none
Cc1nc(-c2ccccc2)n2nc(NCCCN3CCOCC3)ncc12	none (no result: Lassa entry)
COC(=O)[C@@H]1C[C@@]23C(=NN=C(SC)C2Nc2ccccc23)N1C(C)=O (some centres not stated)	none
C[C@@H]1CC[C@H]2C(=O)N(Cc3ccc(Cl)cc3)C[C@H](O)CN2[C@@H]1c1ccc(Br)cc1	none
C=C[C@@H]1C[C@H](C=C)OP(=O)(OCC(=C)C)O1 (some centres not stated)	none
COc1ccccc1-c1cncnc1NCc1cccc(C)c1	none
O=C1CC[C@@]2(O)[C@H]3Cc4ccc(O)c5c4[C@@]2(CCN3CC2CC2)[C@@H]1O5	none
CC(C(=O)OC1CC2CCC(C1)N2C)c1ccc(Br)cc1 (configuration not stated)	Marburg entry 28µM
Fc1ccc(N2CCN(Cc3ccc4c(c3)CN(Cc3cccn3-c3cccnc3)CCO4)CC2)cc1	Marburg entry inconclusive
CCC[C@@]1(CCc2ccccc2)CC(O)=C([C@H](CC)c2cccc(NS(=O)(=O)c3ccc(C(F)(F)F)cn3)c2)C(=O)O1	none
COCCN1C(=O)NC(c2ccc(Br)cc2)C(C(C)=O)=C1C (configuration not stated)	none
CCOc1ccc(N=C(C)Nc2ccc(OCC)cc2)cc1	Marburg entry 11.2µM
C=C1C(=C/C=C2\CCC[C@]3(C)[C@@H]([C@H](C)CCCC(C)C)CC[C@@H]23)C[C@@H](O)C[C@@H]1O	Lassa entry 16µM
CN(C)CCCN1c2ccccc2Sc2ccc(Cl)cc21	Marburg entry 16µM, Lassa entry inconclusive
CC(=O)Oc1ccc(C2(c3ccc(OC(C)=O)cc3)Oc3ccccc3NC2=O)cc1	Lassa entry 10µM
COc1cc(C[C@@H]2NCCc3cc(O)c(O)cc32)cc(OC)c1OC	none
CC[C@H](C(=O)[C@H](C)[C@H](O)[C@H](C)CCc1ccc(C)c(O)c1C(=O)O)[C@H]1O[C@](CC)([C@@H]2CC[C@@](O)(CC)[C@H](C)O2)C[C@H]1C	Marburg entry 2.8µM, Lassa entry inconclusive
C=CCOP1(=O)O[C@H](CC=C)C[C@H](CC=C)O1 (some centres not stated)	Marburg entry inconclusive
Cc1cc(O)c(C=O)c(O)c1C(=O)O	none
CCCCCCN1C[C@H](O)[C@@H](n2cc(C3CC3)nn2)C[C@H]1c1ccc(C)cc1	Marburg entry inconclusive
COc1ccc(CNc2nc(-c3ccoc3)nc3ccccc23)c(OC)c1	none
C=C(C)C(=O)c1ccc(OC)cc1	none
COc1cc2ncn(-c3cc(OCc4ccccc4C(F)(F)F)c(C(=O)N(C)C)s3)c2cc1OC	Marburg entry inconclusive
COC(=O)C1=C(C(=O)OC)[C@@H]2N(Cc3ccccc3)c3ccccc3[C@@]23CCC(=O)N(CCc2ccccn2)C3=N1	Marburg entry inconclusive
CC(C)Nc1oc(-c2ccccc2)nc1C=Cc1ccccc1	none
